eIF4H FP inh: inhibitors of RNA binding by human eIF4H | hit rate 0.94% among 290,000 | AID 2012 | inhibition, % at 35 µM | eIF4H fluorescence polarization binding assay | Q15056;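 further: calls also rest on retests at 20 µM and on dose response follow-up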
eIF4E-4G inh: inhibitors of eIF4E and eIF4G interaction in translation initiation; P63073+Q04637; TR-FRET eIF4E-eIF4GI(517-606) binding, 2 h; inhibition, % at 21.7 µM; hit rate 0.37% among 220,000;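 active means inhibition above about 30%, limit read from the data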
PABP FP inh: PABP-poly(A) binding inhibition; PABP-poly(A) RNA binding, fluorescence polarization; hit rate 1% among 290,000; P11940; inhibition, % at 35 µM;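 further: calls also rest on retests at 20 µM and on dose response follow-up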
PERK inhibitor: blocks human PERK kinase | hit rate 0.17% among 220,000 | AID 1416 | CHO PERK-DD fusion, SEAP luminescence translation reporter | inhibition, % at 5.6 µM | Q9NZJ5;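 active means inhibition above the mean inhibition of all tested compounds plus 3 SD, set separately per screening campaign, cut at about 2.9% in these data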;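 further: PERK kinase domain activated by AP20187 dimerizer at 100 nM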
Target sequence (Q9NZJ5 whole entry, looked up, the tested form may be a part): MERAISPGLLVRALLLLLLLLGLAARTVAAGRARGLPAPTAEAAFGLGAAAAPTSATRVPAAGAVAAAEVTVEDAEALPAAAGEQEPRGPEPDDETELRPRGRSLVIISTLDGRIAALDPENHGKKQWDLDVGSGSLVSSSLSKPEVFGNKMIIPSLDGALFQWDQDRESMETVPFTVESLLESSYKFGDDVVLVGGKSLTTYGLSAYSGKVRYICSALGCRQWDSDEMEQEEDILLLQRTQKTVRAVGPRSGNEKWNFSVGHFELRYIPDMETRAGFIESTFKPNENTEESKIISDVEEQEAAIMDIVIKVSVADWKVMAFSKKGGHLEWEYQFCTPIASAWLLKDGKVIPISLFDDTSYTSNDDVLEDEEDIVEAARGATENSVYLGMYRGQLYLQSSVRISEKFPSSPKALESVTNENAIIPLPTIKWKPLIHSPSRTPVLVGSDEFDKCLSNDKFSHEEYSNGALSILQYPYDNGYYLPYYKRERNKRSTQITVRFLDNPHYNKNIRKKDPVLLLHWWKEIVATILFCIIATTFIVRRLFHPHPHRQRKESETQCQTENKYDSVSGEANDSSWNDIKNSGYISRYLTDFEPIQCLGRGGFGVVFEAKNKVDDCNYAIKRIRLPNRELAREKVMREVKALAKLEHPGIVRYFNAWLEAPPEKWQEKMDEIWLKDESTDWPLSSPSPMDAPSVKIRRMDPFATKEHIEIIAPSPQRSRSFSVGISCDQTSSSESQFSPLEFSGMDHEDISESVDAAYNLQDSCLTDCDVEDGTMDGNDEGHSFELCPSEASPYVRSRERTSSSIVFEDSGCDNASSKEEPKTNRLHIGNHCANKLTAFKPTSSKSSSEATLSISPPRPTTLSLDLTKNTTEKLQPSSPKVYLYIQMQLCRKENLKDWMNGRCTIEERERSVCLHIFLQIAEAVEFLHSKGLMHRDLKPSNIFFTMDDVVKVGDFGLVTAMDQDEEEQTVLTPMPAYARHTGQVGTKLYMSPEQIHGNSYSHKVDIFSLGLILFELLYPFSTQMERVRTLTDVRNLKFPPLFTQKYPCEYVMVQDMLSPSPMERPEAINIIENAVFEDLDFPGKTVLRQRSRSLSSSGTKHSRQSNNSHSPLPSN
PABP1 MLLE inh: inhibitors of microRNA-mediated deadenylation, human PABP1 MLLE binding | P11940 | GST-MLLE / FITC-PAM2 fluorescence polarization | inhibition, % at 20 µM | hit rate 0.36% among 360,000; in the data active means inhibition above about 35%, passing the limit was not always enough
PfM18AAP inh: blocks P. falciparum M18 aspartyl aminopeptidase; inhibition, % at 7.35 µM; recombinant PfM18AAP, H-Glu-NHMec fluorogenic cleavage; AID 1822; hit rate 1.2% among 290,000;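 active means inhibition above the campaign mean inhibition over all tested compounds plus 3 SD, cut at about 28% in these data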
Each line names hits and unclear results; the compound was inactive in the other large screens; [ ] = another dose, or the depositor's remark. Compounds with a hit are over-represented: about 2.4% of the library has one in this group of screens. Unless noted, how the calls were made is not given here.

N=c1c(C(=O)NCc2ccco2)cc2c(=O)n3ccccc3nc2n1Cc1ccc(Cl)cc1	none (no result: eIF4E-4G inh)
Cc1cc(C(=O)Nc2ccccc2)oc(=O)c1	none
CCCc1cc(=O)oc2cc(C)cc(OCC(=O)NCCCN3CCCC3=O)c12	none (no result: eIF4E-4G inh, PERK inhibitor)
CC(C)c1ccc(C(C)NCCS(=O)(=O)c2ccc(Cl)cc2)cc1 (centres undefined)	none (no result: eIF4E-4G inh, PERK inhibitor)
Cc1cccn2c(=O)c3cc(C#N)c(=NC(=O)c4ccncc4)n(CCCOC(C)C)c3nc12	eIF4H FP inh 75, PABP FP inh 63
Cc1cc(C)c(S(=O)(=O)Nc2cc(C)on2)c(C)c1	none (no result: eIF4E-4G inh, PERK inhibitor)
CCOc1ccc(NC(=O)Cn2c(=O)n(CC3CCCO3)c(=O)c3ccccc32)cc1 (centres undefined)	eIF4H FP inh active
O=C1c2nc3cc(-c4ccco4)[nH]n3c(=O)c2CN1Cc1ccccc1	eIF4H FP inh 84.7, PABP FP inh 85.3
COc1cc(C(=O)NCc2cn3cccc(C)c3n2)cc(OC)c1OC	none
O=C(O)/C=C/c1ccc(O)c(O)c1	PfM18AAP inh 81.7
N#Cc1c(NC(=O)C2CC(c3ccccc3Cl)=NO2)sc2c1CCC2 (centres undefined)	none
CCCc1n(CC(O)COC2CCCCC2)c2ccccc2[n+]1C (centres undefined)	PABP FP inh 72
N#Cc1c(NC(=O)c2ccco2)sc2c1CCC2	eIF4H FP inh 74, PABP FP inh 49 (no result: eIF4E-4G inh, PERK inhibitor)
COc1cc(C2C(C(=O)c3ccco3)=C(O)C(=O)N2Cc2ccccc2)ccc1O (centres undefined)	none (no result: eIF4E-4G inh, PERK inhibitor)
Cc1ccc(NC(=O)CN2C(=O)S/C(=C\c3cccn3-c3cccc(C(=O)O)c3)C2=O)cc1C	PABP FP inh 32
CCOc1ccc(NC(=O)Cn2nnc3c(cnn3-c3ccc(F)cc3)c2=O)cc1	none
O=C(O)CC(NCc1ccco1)C(=O)OCCc1ccccc1 (centres undefined)	none
CCn1nc(C)cc1C(=O)N1CCCC(N(C)CCc2ccc(OC)c(OC)c2)C1 (centres undefined)	none (no result: eIF4E-4G inh, PERK inhibitor)
Cc1[nH]n(-c2ccccc2)c(=O)c1C(C[N+](=O)[O-])c1ccc(Br)cc1 (centres undefined)	PfM18AAP inh 30
CCCCN(CCCNC(=O)c1ccc2c(c1)NC(=O)CN2C)c1ccccc1	none (no result: eIF4H FP inh, eIF4E-4G inh, PABP FP inh, PERK inhibitor, PfM18AAP inh)
COc1ccc(-c2cc(C(=O)N3CCCC3)c3ccccc3n2)cc1	none (no result: eIF4H FP inh, eIF4E-4G inh, PABP FP inh, PERK inhibitor)
COc1ccc(CNC(=O)C2CCN(c3nnc(N4CCCC4=O)s3)CC2)cc1	eIF4H FP inh 90.4, PABP FP inh 52.4 (no result: eIF4E-4G inh, PERK inhibitor)
C(=N\Nc1ncnc2sc3c(c12)CCC3)/c1cccs1	none
Cc1cnc(CNC(=O)CC2C(=O)NCCN2Cc2ccccc2F)cn1 (centres undefined)	none (no result: eIF4E-4G inh, PERK inhibitor)
COC(=O)C1=C(C)NC(=O)/C1=C\c1cc(C)n(-c2ccccc2C)c1C	eIF4H FP inh 57, PABP FP inh 49
Cc1ccc(C(CCN(Cc2ccccc2)C(=O)c2ccco2)c2ccco2)cc1 (centres undefined)	none
CSc1nc(N2CCN(CCO)CC2)c2sc3nc(-c4ccco4)c4c(c3c2n1)CCC4	eIF4H FP inh 97.8, PABP FP inh 38.1 (no result: eIF4E-4G inh, PERK inhibitor, PABP1 MLLE inh, PfM18AAP inh)
CN(C)Cc1c(O)c(Cl)cc2c3c(c(=O)oc12)CCCC3	eIF4H FP inh 64.0, PABP FP inh 49.5
Cc1ccc(NC(=O)COC(=O)c2cc(=O)c3cc(F)ccc3o2)cc1	none (no result: eIF4H FP inh, eIF4E-4G inh, PABP FP inh, PERK inhibitor, PfM18AAP inh)
CC(C)c1ccc(S(=O)(=O)N2CCC(C(=O)N3CCN(c4cccc(Cl)c4)CC3)CC2)cc1	none (no result: eIF4H FP inh, eIF4E-4G inh, PABP FP inh, PERK inhibitor, PfM18AAP inh)
CCOCCCNC(=O)c1ccc2c(c1)N(Cc1ccccc1)C(=O)CS2=O (centres undefined)	PfM18AAP inh 28
Cc1cc(=O)[nH]c(SCC(=O)Nc2nc(-c3ccccc3)cs2)n1	none
COc1cccc(Nc2ccccc2C(=O)O)c1	none
COCCN=c1scc(-c2ccc3c(c2)NC(=O)CO3)n1/N=C(\C)c1ccc(O)cc1	PABP FP inh 43
NC(=S)N=Nc1c(O)[nH]c2cc(F)c(F)cc12	PABP1 MLLE inh 40.1
Cc1cc(NC(=O)C(C)Sc2nc(-c3ccccc3)cc(=O)[nH]2)no1 (centres undefined)	none (no result: eIF4E-4G inh, PERK inhibitor)
Cn1c2ccccc2c2nnc(SCc3nnc(-c4ccccc4)o3)nc21	PABP FP inh 51.4 (no result: PABP1 MLLE inh)
COc1ccc(N2CCN(C(=O)CNC(=O)c3ccc4ccccc4c3)CC2)cc1	none (no result: eIF4H FP inh, eIF4E-4G inh, PABP FP inh, PERK inhibitor, PfM18AAP inh)
CCNc1ccc(Br)cc(C(=O)/C=C/c2ccc3c(c2)OCO3)c1=O	eIF4H FP inh 78.5, PABP FP inh 38.3
Nc1cc(Nc2ccc(Br)cc2)nc(N)n1	PABP1 MLLE inh 43
CC(C)C[C@@H](CN=[N+]=[N-])N1CCN(C)CCC1=O	none (no result: eIF4E-4G inh, PERK inhibitor)
Fc1ccc(Br)cc1C1C=C(c2cccnc2)Nc2ncnn21 (centres undefined)	PABP1 MLLE inh 47.8
COCC(C)n1c(C)cc(C(=O)COC(=O)c2cccn2C)c1C (centres undefined)	none (no result: eIF4H FP inh, eIF4E-4G inh, PABP FP inh, PERK inhibitor, PfM18AAP inh)
NC(=O)c1cccc2c1-c1ccccc1/C2=N/NC(N)=S	PABP1 MLLE inh 39 (no result: eIF4E-4G inh, PERK inhibitor)
O=C(O)c1ccc2c(c1)CCCN2	eIF4H FP inh 52.4, PABP FP inh 63.3
CCCCOc1ccc(C(=O)NCC(=O)NCCCn2nc(C)cc2C)cc1	none (no result: eIF4H FP inh, eIF4E-4G inh, PABP FP inh, PERK inhibitor, PfM18AAP inh)
O=C(O)c1ccccc1C(=O)N1CCN(c2ccccc2)CC1	none
Cc1ccc(NC(=O)N2CCC(C(=O)NCC(C)C)CC2)cc1	none
CCN(CC)C(=O)CSc1nnc2nnc3cc(Cl)ccc3n12	eIF4H FP inh inconclusive, PABP FP inh inconclusive, PABP1 MLLE inh 67
Cc1ccc(-c2nc(N)sc2CC(=O)OCC(=O)NCCC(C)C)cc1	eIF4H FP inh 119
COc1cccc(C(=O)CN2CCN(S(=O)(=O)c3cccc([N+](=O)[O-])c3)CC2)c1	none
O=c1[nH]c2ccccc2nc1/C=C/c1ccc(F)cc1	PABP FP inh 87.8
COc1ccc(CCC(=O)Nc2ccccc2C(F)(F)F)cc1	eIF4H FP inh 80, PABP FP inh 18
COc1ccc(N2C(=O)CC(C#N)=C2N)cc1	none
Cn1nnnc1SCc1nc2scc(-c3ccc(Cl)cc3)c2c(=O)[nH]1	eIF4H FP inh 59, PABP FP inh 51
CCC(C)(C)NS(=O)(=O)c1cc(CN2C(=O)c3cccnc3C2=O)ccc1OC	none (no result: eIF4E-4G inh, PERK inhibitor)
COc1ccccc1NC(=O)COC(=O)c1c(NC(C)=O)sc(C)c1C	none (no result: eIF4H FP inh, eIF4E-4G inh, PABP FP inh, PERK inhibitor, PfM18AAP inh)
Cc1ccc(NC(=O)Nc2nnc(CSCCOc3ccc(Cl)cc3)s2)cc1	PABP FP inh active
COc1ccc(OC)c(NC(=O)c2cnc(Nc3ccccc3OC)c3ccccc23)c1	none
COCCCN1CN(Cc2ccccc2)CNC1=S	eIF4H FP inh 0.6
CNC(=O)NC(=O)CN1C(=O)NC2(CCOc3ccccc32)C1=O (centres undefined)	none (no result: eIF4E-4G inh, PERK inhibitor)
O=C1CSC(=S)N1c1ccc(F)c(Cl)c1	PfM18AAP inh 28 (no result: eIF4E-4G inh, PERK inhibitor)
Cc1cc(SCCC(=O)O)nc2ccccc12	PfM18AAP inh 30 (no result: eIF4E-4G inh)

Bioassay records (PubChem)
